The text below walks through data of publication PMC4336329 (PLoS ONE, 2015).

In all, about 310,000 compounds went through this assay and about 14,000 (4.5%) showed an effect of 50% or more. Effects have a minus sign here. What follows is part of a selection rich in strong results, with near analogues and random picks from the rest.
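Further: peak tail current of the secondary pulse compared with the same well before compound.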

This assay deals with human ether-à-go-go-related gene (hERG) potassium channel (human, UniProt Q12809). Description: primary screen, population patch clamp on CHO cells stably expressing hERG; higher = less effect of the substance.
Sequence of human ether-à-go-go-related gene (hERG) potassium channel (Q12809 whole entry, looked up): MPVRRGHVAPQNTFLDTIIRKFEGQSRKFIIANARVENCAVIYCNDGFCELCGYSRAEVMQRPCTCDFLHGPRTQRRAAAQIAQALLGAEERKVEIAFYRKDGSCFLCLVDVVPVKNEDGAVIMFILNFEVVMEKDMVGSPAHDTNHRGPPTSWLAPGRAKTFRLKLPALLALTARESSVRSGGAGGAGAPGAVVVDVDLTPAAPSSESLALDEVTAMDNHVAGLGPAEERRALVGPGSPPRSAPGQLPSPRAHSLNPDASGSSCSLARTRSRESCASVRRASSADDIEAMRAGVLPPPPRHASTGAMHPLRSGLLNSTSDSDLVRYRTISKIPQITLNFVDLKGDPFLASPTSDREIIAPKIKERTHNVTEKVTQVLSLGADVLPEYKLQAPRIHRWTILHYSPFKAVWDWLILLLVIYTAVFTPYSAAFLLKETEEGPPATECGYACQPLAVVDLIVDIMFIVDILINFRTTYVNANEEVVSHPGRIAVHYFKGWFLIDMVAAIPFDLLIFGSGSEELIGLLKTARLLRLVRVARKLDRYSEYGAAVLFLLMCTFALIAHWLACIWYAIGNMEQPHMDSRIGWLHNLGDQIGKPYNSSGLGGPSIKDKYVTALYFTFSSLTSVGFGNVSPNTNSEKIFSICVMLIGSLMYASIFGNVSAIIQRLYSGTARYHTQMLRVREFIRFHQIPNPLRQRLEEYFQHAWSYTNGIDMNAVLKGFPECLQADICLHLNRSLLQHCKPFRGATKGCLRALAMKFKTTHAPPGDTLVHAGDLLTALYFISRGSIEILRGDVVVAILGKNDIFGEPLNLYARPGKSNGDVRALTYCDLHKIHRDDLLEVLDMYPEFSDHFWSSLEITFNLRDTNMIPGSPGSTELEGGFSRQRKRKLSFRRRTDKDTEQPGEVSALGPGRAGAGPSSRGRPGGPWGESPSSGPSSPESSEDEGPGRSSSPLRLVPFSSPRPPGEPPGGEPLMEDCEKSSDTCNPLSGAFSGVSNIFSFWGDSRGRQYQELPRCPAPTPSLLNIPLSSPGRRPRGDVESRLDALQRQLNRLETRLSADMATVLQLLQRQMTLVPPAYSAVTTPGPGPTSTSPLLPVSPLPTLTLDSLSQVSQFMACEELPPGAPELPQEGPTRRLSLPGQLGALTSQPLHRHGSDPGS
Turning to `CCCCn1c(SCC(=O)Nc2ccc3c(c2)CCC3)nc2ccccc2c1=O`, the “hERG current change (%, negative = inhibition) at 10uM” value was determined as -33.6%.
The same measure for `COc1cccc(SCc2noc(C(=O)NCC3CC3)c2C(=O)NCC2CC2)c1`: -43.5%; for `COc1ccc(CCC(=O)Nc2nc(C)c(C(=O)N(C)C)s2)cc1`: -2.23%; for `Cn1c(SCC(=O)Nc2ccc(F)cc2)nnc1-c1cccnc1`: -11.5%.
As to `Br.N=c1n(CC(=O)c2ccc(Br)s2)c2ccccc2n1Cc1ccccc1`, the “hERG current change (%, negative = inhibition) at 10uM” value was -61.7%.
With `Cc1nccn1CC(O)COC1CCCCC1` (stereo not drawn), the “hERG current change (%, negative = inhibition) at 10uM” value was found to be 13%.
The same measure for `Cc1cc(NC(=O)CSc2ccc3nnc(CCNS(=O)(=O)c4ccccc4)n3n2)no1`: 15.6%; for `O=S(=O)(Nc1ccccc1Cl)c1cc(NC(=S)NCCN2CCOCC2)ccc1Cl`: 14%; for `CCCCCc1nnc(NC(=O)c2cccc(S(=O)(=O)N3CCOCC3)c2)s1`: -41.8%.
As for `CC(=O)c1ccc(N2CCN(C(=O)CCC(=O)Nc3ccc4nc(N5CCN(C)CC5)cc(C)c4c3)CC2)cc1`, the figure is 20.3%; as for `O=C(CSc1nccn1-c1ccc(Cl)cc1)N1CCCc2ccccc21`, -11.7%; as for `Cc1nc([N+](=O)[O-])c(N2CCN(C)CC2)n1Cc1ccccc1`, -10.4%.
The same measure for `CC(C)N(CCCNC(=O)CC1Oc2ccccc2NC1=O)Cc1ccccc1` (stereo not drawn): -26.3%; for `COC(CNC(=O)c1ccc(CS(=O)(=O)c2c(Cl)cccc2Cl)o1)OC`: 21.2%.
Turning to `Cc1sc(NC(=O)/C=C/c2ccc3c(c2)OCO3)nc1-c1ccccc1`, the “hERG current change (%, negative = inhibition) at 10uM” value was found to be 8.5%.
As for `O=C(CC1C(=O)NCCN1C(=S)Nc1ccccc1)Nc1ccc2c(c1)OCCO2` (stereo not drawn), the figure is -15.2%.
As for `CCC1CCCCN1C(=S)NCc1ccccc1` (stereo not drawn), the figure is -1.29%.
As for `CCS(=O)(=O)N1CCC(C(=O)c2ccc(Cl)cc2)CC1`, the “hERG current change (%, negative = inhibition) at 10uM” value is -47.3%.
As for `COCCn1c(-c2ccc(OC(F)(F)C(F)C(F)(F)F)cc2)nc2c1c(=O)[nH]c(=O)n2CC(C)C` (stereo not drawn), the figure is -19.5%.
Consider `CCOc1cc(CNCCCN2CCOCC2)cc(Cl)c1OCC(=O)NC(C)(C)C.Cl`, for which the “hERG current change (%, negative = inhibition) at 10uM” value is 5.38%.
In the case of `O=C(O)C(=O)O.O=C(c1cccs1)N1CCN(C2CCCCC2)CC1`, the “hERG current change (%, negative = inhibition) at 10uM” value amounted to -32.4%.
Take `O=C(C1CCN(c2ccc(N3CCOCC3)nn2)CC1)N1CCN(c2ccc(F)cc2)CC1`: the “hERG current change (%, negative = inhibition) at 10uM” value is -47.4%.
The same measure for `CN1C(=O)NC(c2ccc(O)cc2)C2=C1CN(c1cccc3ccccc13)C2=O` (stereo not drawn): -11.8%.
The same measure for `O=C(Nc1ccccc1O)c1cccc(S(=O)(=O)N2CCOCC2)c1`: 17.7%; for `COc1cccc(CNC23CC4CC(CC(C4)C2)C3)c1OCc1ccccc1.Cl`: -50%; for `CC1CN(CC(=O)Nc2ccc(S(N)(=O)=O)cc2)CC(C)O1` (stereo not drawn): -52%.
The same measure for `CCN1C(=O)/C(=C2/Sc3ccc(OC)cc3N2C)SC1=Nc1cccc(O)c1`: 15.6%; for `COc1ccc(Cn2c(=O)[nH]c3cc(C(=O)N4CCN(c5ccccc5)CC4)ccc3c2=O)cc1`: 9.23%.
For `COc1ccc(-c2noc3c2-c2nc(-c4cccc(C)c4)sc2CC3)cc1`, the “hERG current change (%, negative = inhibition) at 10uM” value turned out to be 7.57%.
The same measure for `O=c1[nH]cnc2c1c(-c1ccccc1)cn2-c1ccccc1`: 12.1%; for `Cc1ccc(NC(=O)c2cc(S(=O)(=O)N3CCCCC3)ccc2N2CCOCC2)cc1F`: -13.9%; for `CCOCC(=O)Nc1ccc(S(=O)(=O)NCCc2ccccc2)cc1`: -22.9%.
The same measure for `CCN1CCN(CCCN(Cc2cccs2)C(=S)Nc2ccccc2C)CC1`: -54.4%; for `Cn1c(CN2CCCC(C(=O)c3ccc4c(c3)OCO4)C2)nc2ccccc21` (stereo not drawn): -70.5%.
For `NC(=O)c1ccc(NC(=O)CCCc2nc(-c3ccccc3Cl)no2)cc1`, the “hERG current change (%, negative = inhibition) at 10uM” value is 18.4%.
For `CCN(CC(=O)Nc1cc(C)on1)CC(=O)Nc1ccccc1C(F)(F)F`, the “hERG current change (%, negative = inhibition) at 10uM” value is listed as 13.7%.
As for `CC(C)Oc1ccc(C(=O)NC2CCCCC2)cc1`, the figure is 10.3%; as for `O=[N+]([O-])c1ccc(/C=N/Nc2cc(Cl)nc(-c3ccccc3)n2)cc1`, 2.34%; as for `O=[N+]([O-])c1ccc(-c2ccc(/C=N/O)o2)cc1`, 8.69%.
As for `CCc1ccccc1OCCCN1CCCC1.O=C(O)C(=O)O`, the figure is -17.6%; as for `COc1ccccc1-c1nn(-c2ccccc2)cc1C(=O)NCC(c1ccco1)N1CCCC1` (stereo not drawn), -53%.
As for `CCN(CCCC(=O)c1ccc(F)cc1)CCc1ccccc1.Cl`, the figure is -84.5%.
With `CCN1CCN(C(=O)CCN2C(=O)c3ccccc3C2=O)CC1`, the “hERG current change (%, negative = inhibition) at 10uM” value is -1.77%.
As for `CC(C)Cc1ccc(CN2CCCC(NC(=O)CSc3nncn3C)C2)cc1` (stereo not drawn), the figure is -23.7%; as for `COc1ccc(CNC(=O)CN2C(=O)CC(c3ccccc3)=Nc3ccccc32)cc1`, -8.66%; as for `Cc1ccc(CNCc2ccc3c(c2)OCO3)cc1`, -0.503%.
With `CCOC(=O)CSc1nnc(CNC(=O)c2ccc(OC)cc2OC)n1-c1ccc(OC)cc1`, the “hERG current change (%, negative = inhibition) at 10uM” value is -50.1%.
The same measure for `O=C(O)C(=O)O.O=C(c1cccs1)N1CCN(CCCc2ccccc2)CC1`: -64.5%.
For `COc1ccc(S(=O)(=O)NCc2ccccn2)cc1Br`, the “hERG current change (%, negative = inhibition) at 10uM” value stood at 12.5%.
The same measure for `CCn1c(SCc2cccc(F)c2)nnc1-c1ccncc1`: -8.82%.
The same measure for `COc1cc(Cc2ccc(N)c(OC)c2)ccc1N`: 11.1%; for `O=C(NC1CC(=O)N(c2ccc(F)cc2)C1)N1CCN(C(=O)c2ccco2)CC1` (stereo not drawn): -63%; for `Cc1ccc(CNC(=O)CCn2cc(-c3ccc(C)cc3)nc2-c2ccncc2)cc1`: -45.1%.
As for `N#Cc1cccc(NC(=O)COc2ccc(-n3ccnc3)cc2)c1`, the figure is -67.5%; as for `COc1cccc(CNC(=O)CCNC(=O)c2ccc(Br)o2)c1`, 11.2%; as for `CCN(CC)c1nc2c(c(=O)[nH]c(=O)n2C)n1CCCc1ccccc1`, -45.3%.
For the molecule `CCOc1cc(/C=N/NC(=O)c2nn(C)cc2Br)ccc1OCc1ccccc1`, the “hERG current change (%, negative = inhibition) at 10uM” value is recorded as 5.59%.
Consider `O=C(CCn1cccn1)N1CCCC(N2CCN(c3cccc(Cl)c3)CC2)C1` (stereo not drawn), for which the “hERG current change (%, negative = inhibition) at 10uM” value was -54.1%.
The same measure for `O=Cc1cn(-c2ccccc2)nc1-c1ccc2c(c1)OCCO2`: -0.855%; for `CCC(C)(C)n1nnnc1C(c1ccccc1OC)N1CCSCC1` (stereo not drawn): -24.1%; for `O=C(Cc1sc(-c2ccccc2Cl)nc1-c1ccccc1)Nc1ccccc1`: 11.3%.
As for `COc1ccc(-n2cnnc2SCC(=O)Nc2cccc(S(=O)(=O)N3CCCCC3)c2)cc1`, the figure is -18.5%; as for `Cl.N/C(=N\O)C1COc2ccccc2O1` (stereo not drawn), 16.4%; as for `CCOc1cc(/C=N/n2cnnc2)ccc1OS(=O)(=O)c1ccc(C)cc1`, -50.5%.
As for `CCOC(=O)C1(CCCc2ccccc2)CCN(C(=O)CN2CCOC2=O)CC1`, the figure is 6.35%; as for `N#CCC(=O)Nc1ncn(Cc2ccccc2Cl)n1`, 15.4%.
